# Laboratory results taken from PubChem BioAssay (Tox21).
# “And” between values parts separate entries of the source, which are not always exact repeats. Identical values can stand only once. Records with an inconclusive call do not appear. Entries that show only a call come without a potency. Some compounds were tested as several samples or in several runs, with calls that do not always agree. The source made the active and inactive calls. Unless noted, the call rests on the fitted dose curve; in most records, active means well fitted curve in the direction sought with a large enough effect in the repeat runs; inconclusive means weak or mixed curves; inactive means no such curve, though single readings can be large; an effect the other way counts as inactive or inconclusive.
# Columns and labels:
# [1] = qHTS assay to identify small molecule agonists of H2AX - cell viability counter screen (AID 1224847; calls by dose curve; further: nearly all actives have a fitted effect of over 30% in size; further: potency means the concentration at half of the fitted maximal effect)
# Outline: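 Read-out: CellTiter-Glo luminescence, 30 min RT. Cells: wild-type CHO-K1, 1000/well, 10% FBS, plated overnight at 37C. Treatment: 15 concentrations, 3 hr, 37C, 0.76% DMSO.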
# [2] = qHTS assay to identify small molecule agonists of the estrogen related receptor (ERR) signaling pathway from Tox21 library (AID 1224849; calls by dose curve; further: nearly all actives have a fitted effect of over 15% in size); settings: ERR reporter cell line, ONE-Glo luciferase, 18 h
# Outline: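 Cells carrying the ERR reporter were plated and allowed to settle for 6 h, exposed to library compounds for 18 h at 37 C, then lysed with ONE-Glo and luminescence measured.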
# [3] = qHTS RealTime-Glo MT Cell Viability Assay in HepG2 cells - 24 hour (AID 1224867); further: nearly all actives have a fitted effect of over 50% in size
# Outline: (§1)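 HepG2 cells (600/well) were dispensed with RealTime-Glo reagents, incubated 5 h at 37 °C, then treated with compounds in DMSO for up to 40 h. Nonlytic NanoLuc luminescence reflecting viable cells was read at each stated time point.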
# [4] = qHTS RealTime-Glo MT Cell Viability Assay in HEK293 cells - 32 hour (AID 1224868); further: nearly all actives have a fitted effect of over 50% in size; further: potency means the concentration at half of the fitted maximal effect
# Outline: (§2)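 HEK293 cells seeded with NanoLuc/prosubstrate reagent, rested 5 h at 37 C, then dosed and kept at 37 C up to 40 h. Nonlytic real-time luminescence from viable cells read at 0, 8, 16, 24, 32 and 40 h.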
# [5] = A CellTox Green Cytotoxicity Assay to monitor cytotoxicity in HEK293 cells - 0 hour (AID 1224869); further: nearly all actives have a fitted effect of over 50% in size
# Outline: (§3)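 Cells (HEK293, 600/well) and dye reagent are dispensed together. After 5 h at 37 C, 23 nL compound is pinned in. Plates stay at 37 C for 40 h with fluorescence read at 0h, 8h, 16h, 24h, 32h and 40h.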
# [6] = A CellTox Green Cytotoxicity Assay to monitor cytotoxicity in HEK293 cells - 40 hour (AID 1224871); further: nearly all actives have a fitted effect of over 45% in size; further: potency means the concentration at half of the fitted maximal effect
# Outline: as §3
# [7] = qHTS RealTime-Glo MT Cell Viability Assay in HEK293 cells - 16 hour (AID 1224872); further: nearly all actives have a fitted effect of over 50% in size; further: potency means the concentration at half of the fitted maximal effect
# Outline: as §2
# [8] = qHTS RealTime-Glo MT Cell Viability Assay in HEK293 cells - 40 hour (AID 1224874); settings: RealTime-Glo luminescence; max response: stronger effect = lower value; further: nearly all actives have a fitted effect of over 50% in size; further: potency means the concentration at half of the fitted maximal effect
# Outline: (§4)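 Real-time viability in HEK293: signal arises when living cells convert a prosubstrate for NanoLuc in the medium, so luminescence tracks viable cell number. Compound (23 nL, DMSO) added 5 h post-seeding; kinetic reads at 0–40 h, 37 C.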
# [9] = A CellTox Green Cytotoxicity Assay to monitor cytotoxicity in HEK293 cells - 24 hour (AID 1224875); further: nearly all actives have a fitted effect of over 45% in size
# Outline: as §3
# [10] = A CellTox Green Cytotoxicity Assay to monitor cytotoxicity in HepG2 cells - 16 hour (AID 1224876); further: nearly all actives have a fitted effect of over 45% in size; further: potency means the concentration at half of the fitted maximal effect
# Outline: (§5)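 Cells and non-lytic dye reagent are dispensed together (600 HepG2 cells/well) and incubated 5 h before DMSO compound transfer. Kinetic fluorescence is then recorded in the same wells during 40 h at 37 C.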
# [11] = qHTS RealTime-Glo MT Cell Viability Assay in HepG2 cells - 32 hour (AID 1224877); further: nearly all actives have a fitted effect of over 55% in size
# Outline: as §1
# [12] = A CellTox Green Cytotoxicity Assay to monitor cytotoxicity in HepG2 cells - 24 hour (AID 1224878); further: nearly all actives have a fitted effect of over 45% in size; further: potency means the concentration at half of the fitted maximal effect
# Outline: as §5
# [13] = A CellTox Green Cytotoxicity Assay to monitor cytotoxicity in HepG2 cells - 40 hour (AID 1224879); further: nearly all actives have a fitted effect of over 40% in size; further: potency means the concentration at half of the fitted maximal effect
# Outline: as §5
# [14] = qHTS RealTime-Glo MT Cell Viability Assay in HEK293 cells - 0 hour (AID 1224880)
# Outline: as §4
# [15] = A CellTox Green Cytotoxicity Assay to monitor cytotoxicity in HEK293 cells - 32 hour (AID 1224881); further: nearly all actives have a fitted effect of over 40% in size
# Outline: as §3
# [16] = A CellTox Green Cytotoxicity Assay to monitor cytotoxicity in HepG2 cells - 0 hour (AID 1224882); further: nearly all actives have a fitted effect of over 35% in size
# Outline: as §5
# [17] = A CellTox Green Cytotoxicity Assay to monitor cytotoxicity in HepG2 cells - 32 hour (AID 1224883); further: nearly all actives have a fitted effect of over 50% in size; further: potency means the concentration at half of the fitted maximal effect
# Outline: as §5
# [18] = A CellTox Green Cytotoxicity Assay to monitor cytotoxicity in HEK293 cells - 8 hour (AID 1224884); further: nearly all actives have a fitted effect of over 35% in size
# Outline: as §3
# [19] = qHTS RealTime-Glo MT Cell Viability Assay in HepG2 cells - 40 hour (AID 1224870); further: nearly all actives have a fitted effect of over 50% in size
# Outline: (§6)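 HepG2 cells (600/well) mixed with RealTime-Glo MT reagent, settled 5 h at 37 C/5% CO2 before compound addition. Nonlytic NanoLuc luminescence from viable-cell prosubstrate reduction read repeatedly during 40 h treatment at 37 C.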
# [20] = qHTS RealTime-Glo MT Cell Viability Assay in HepG2 cells - 8 hour (AID 1224873); further: nearly all actives have a fitted effect of over 55% in size
# Outline: as §6
compound,measurement,setting,value
Cc1cccc(O)c1,Potency,[1],inactive
same,"activity change, positive = activation",[2]; at 92.4 µM (top of the series),8.59% (inactive) and 2.31% (inactive)
same,outcome,[3],inactive
same,Potency,[4],inactive
same,outcome,[5],inactive
same,Potency,[6],inactive
same,Potency,[7],inactive
same,max response,[8],3.75% (inactive) and 3.48% (inactive)
same,Potency,[9],inactive
same,Potency,[10],inactive
same,outcome,[11],inactive
same,Potency,[12],inactive
same,Potency,[13],inactive
same,Potency,[14],inactive
same,Potency,[15],inactive
same,outcome,[16],inactive
same,Potency,[17],inactive
same,outcome,[18],inactive
OCC(CO)(CBr)CBr,Potency,[1],inactive
same,"activity change, positive = activation",[2]; at 92.4 µM (top of the series),2.42% (inactive) and 0.192% (inactive)
same,outcome,[3],inactive
same,Potency,[4],inactive
same,outcome,[5],inactive
same,outcome,[19],inactive
same,Potency,[6],inactive
same,Potency,[7],inactive
same,outcome,[20],inactive
same,max response,[8],-5.13% (inactive) and 3.96% (inactive)
same,Potency,[9],inactive
same,Potency,[10],inactive
same,outcome,[11],inactive
same,Potency,[12],inactive
same,Potency,[13],inactive
same,Potency,[14],inactive
same,Potency,[15],inactive
same,outcome,[16],inactive
same,Potency,[17],inactive
same,outcome,[18],inactive
CN(C)CCOCCN(C)C,Potency,[1],inactive
same,"activity change, positive = activation",[2]; at 92.4 µM (top of the series),-5.24% (inactive) and -0.172% (inactive)
same,outcome,[3],inactive
same,Potency,[4],inactive
same,outcome,[5],inactive
same,outcome,[19],inactive
same,Potency,[6],inactive and 43.6 µM (active)
same,Potency,[7],inactive
same,outcome,[20],inactive
same,outcome,[11],inactive
same,Potency,[12],inactive and 49 µM (active)
same,Potency,[13],inactive and 49 µM (active)
same,Potency,[14],inactive
same,outcome,[16],inactive
same,Potency,[17],inactive and 49 µM (active)
same,outcome,[18],inactive
Cc1cccnc1,Potency,[1],inactive
same,"activity change, positive = activation",[2]; at 92.4 µM (top of the series),2.78% (inactive) and 3.63% (inactive)
same,outcome,[3],inactive
same,Potency,[4],inactive
same,outcome,[5],inactive
same,outcome,[19],inactive
same,Potency,[6],inactive
same,Potency,[7],inactive
same,max response,[8],-5.56% (inactive) and 0.742% (inactive)
same,Potency,[9],inactive
same,outcome,[11],inactive
same,Potency,[12],inactive
same,Potency,[13],inactive
same,Potency,[14],inactive
same,Potency,[15],inactive
same,outcome,[16],inactive
same,Potency,[17],inactive
same,outcome,[18],inactive
O=C(O)CCCC[C@@H]1SC[C@@H]2NC(=O)N[C@@H]21,Potency,[1],inactive
same,"activity change, positive = activation",[2]; at 42.5 µM (top of the series),7.51% (inactive)
same,"activity change, positive = activation",[2]; at 92.4 µM (top of the series),9.85% (inactive)
same,outcome,[3],inactive
same,Potency,[4],inactive
same,outcome,[5],inactive
same,Potency,[6],inactive
same,Potency,[7],inactive
same,outcome,[20],inactive
same,Potency,[9],inactive
same,Potency,[10],inactive
same,outcome,[11],inactive
same,Potency,[12],inactive
same,Potency,[13],inactive
same,Potency,[14],inactive
same,Potency,[15],inactive
same,outcome,[16],inactive
same,Potency,[17],inactive
same,outcome,[18],inactive
CC(C)CC(=O)CC(C)C,Potency,[1],inactive
same,"activity change, positive = activation",[2]; at 92.4 µM (top of the series),0.354% (inactive) and 0.455% (inactive)
same,outcome,[3],inactive
same,Potency,[4],inactive
same,outcome,[5],inactive
same,outcome,[19],inactive
same,Potency,[6],inactive
same,Potency,[7],inactive
same,outcome,[20],inactive
same,Potency,[9],inactive
same,Potency,[10],inactive
same,outcome,[11],inactive
same,Potency,[12],inactive
same,Potency,[13],inactive
same,Potency,[14],inactive
same,Potency,[15],inactive
same,outcome,[16],inactive
same,Potency,[17],inactive
same,outcome,[18],inactive
O=C(CC(C(=O)OC1CCCCC1)S(=O)(=O)O)OC1CCCCC1 (stereo not drawn),Potency,[1],inactive
same,"activity change, positive = activation",[2]; at 92.4 µM (top of the series),3.03% (inactive) and -2.61% (inactive)
same,outcome,[3],inactive
same,Potency,[4],inactive
same,outcome,[5],inactive
same,outcome,[19],inactive
same,Potency,[6],inactive
same,Potency,[7],inactive
same,max response,[8],7.94% (inactive) and 16.6% (inactive)
same,Potency,[9],inactive
same,outcome,[11],inactive
same,Potency,[12],inactive
same,Potency,[13],inactive
same,Potency,[14],inactive
same,Potency,[15],inactive
same,outcome,[16],inactive
same,Potency,[17],inactive
same,outcome,[18],inactive
C=C(C)C(=O)O[C@H]1C[C@@H]2CC[C@@]1(C)C2(C)C,Potency,[1],inactive
same,"activity change, positive = activation",[2]; at 92.4 µM (top of the series),-82.3% (inactive) and 8.09% (inactive)
same,outcome,[3],inactive
same,Potency,[4],15.4 µM (active) and inactive
same,outcome,[5],inactive
same,Potency,[6],12.2 µM (active) and inactive
same,Potency,[7],15.4 µM (active) and inactive
same,outcome,[20],inactive
same,Potency,[8],15.4 µM (active)
same,max response,[8],2.39% (inactive)
same,Potency,[9],inactive
same,Potency,[10],inactive
same,outcome,[11],inactive
same,Potency,[12],4.87 µM (active) and inactive
same,Potency,[13],7.71 µM (active) and inactive
same,Potency,[14],inactive
same,outcome,[16],inactive
same,Potency,[17],6.87 µM (active) and inactive
same,outcome,[18],inactive
CC[C@H](C)C(=O)O[C@H]1C[C@@H](C)C=C2C=C[C@H](C)[C@H](CC[C@@H]3C[C@@H](O)CC(=O)O3)[C@H]21,Potency,[1],115 µM (active) and inactive
same,"activity change, positive = activation",[2]; at 42.5 µM (top of the series),14.3% (active)
same,"activity change, positive = activation",[2]; at 92.4 µM (top of the series),-46.9% (active) and 27.5% (active)
same,outcome,[3],inactive
same,Potency,[4],inactive
same,outcome,[5],inactive
same,outcome,[19],inactive
same,Potency,[6],inactive
same,Potency,[7],inactive
same,outcome,[20],inactive
same,max response,[8],-8.74% (inactive) and -19.2% (inactive)
same,Potency,[9],inactive
same,Potency,[10],49.6 µM (active) and inactive and 16.9 µM (active)
same,outcome,[11],inactive
same,Potency,[12],24.9 µM (active) and 10.7 µM (active)
same,Potency,[13],7.01 µM (active) and 21.8 µM (active) and 9.52 µM (active)
same,Potency,[14],inactive
same,outcome,[16],inactive
same,Potency,[17],11.1 µM (active) and 17.3 µM (active) and 9.52 µM (active)
same,outcome,[18],inactive
CCCCC(CC)COC(=O)CS (stereo not drawn),Potency,[1],inactive
same,"activity change, positive = activation",[2]; at 92.4 µM (top of the series),-0.266% (inactive) and -15.8% (inactive)
same,outcome,[3],inactive
same,Potency,[4],inactive and 17.4 µM (active)
same,outcome,[5],inactive
same,outcome,[19],inactive
same,Potency,[6],inactive
same,Potency,[7],inactive
same,outcome,[20],inactive
same,Potency,[9],inactive
same,outcome,[11],inactive
same,Potency,[12],inactive
same,Potency,[13],inactive
same,Potency,[14],inactive
same,Potency,[15],inactive
same,outcome,[16],inactive
same,Potency,[17],inactive
same,outcome,[18],inactive
O=P(OC(CCl)CCl)(OC(CCl)CCl)OC(CCl)CCl,Potency,[1],inactive
same,"activity change, positive = activation",[2]; at 92.4 µM (top of the series),-54.2% (inactive) and -40.7% (inactive)
same,outcome,[3],inactive
same,Potency,[4],24.4 µM (active) and 49 µM (active)
same,outcome,[5],inactive
same,outcome,[19],inactive
same,Potency,[6],inactive
same,Potency,[8],21.8 µM (active) and 49 µM (active)
same,Potency,[9],inactive
same,Potency,[10],inactive
same,outcome,[11],inactive
same,Potency,[12],inactive
same,Potency,[13],inactive
same,Potency,[14],inactive
same,Potency,[15],inactive
same,outcome,[16],inactive
same,Potency,[17],inactive
same,outcome,[18],inactive
ON=C1CCCCC1,Potency,[1],inactive
same,"activity change, positive = activation",[2]; at 92.4 µM (top of the series),-1.41% (inactive) and -1.15% (inactive)
same,outcome,[3],inactive
same,Potency,[4],inactive
same,outcome,[5],inactive
same,outcome,[19],inactive
same,Potency,[6],inactive
same,Potency,[7],inactive
same,outcome,[20],inactive
same,max response,[8],-0.0267% (inactive) and 0.158% (inactive)
same,Potency,[9],inactive
same,Potency,[10],inactive
same,outcome,[11],inactive
same,Potency,[12],inactive
same,Potency,[13],inactive
same,Potency,[14],inactive
same,Potency,[15],inactive
same,outcome,[16],inactive
same,Potency,[17],inactive
same,outcome,[18],inactive
